# Data from the supplement of paper PMC10498489.
# The campaign covered roughly 2,300 compounds. About 330 (14%) showed activity. A selection follows. A number with no mark means an inactive call.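 How the source made its calls: active = median modified Z-score above 1.96; inactive = 1.96 or below.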
# System: HepG2 Srxn1-GFP reporter cells (+30 nM CDDO-Me)
# Assay: Srxn1-GFP intensity median modified Z-score relative to plate median; higher = stronger NRF2 / oxidative stress reporter activation, active = hit call of the paper
# Conditions: 10 µM; exposure time: 24h
# In short: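 In 96-well plates holding 20,000 HepG2 Srxn1-GFP BAC reporter cells per well, compound at 10 μM and an NRF2 activator at 30 nM were added together for 24 h, with DMSO at ≤0.1%, across three replicate plates. After fixation in formaldehyde and Hoechst staining, confocal images were analysed cell by cell for cytoplasmic GFP, and images containing under 100 cells were excluded. Values are replicate medians of the per-plate modified Z-score of GFP intensity, scaled by 1.4826 × median absolute deviation.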
row,SMILES,Srxn1-GFP intensity median modified Z-score
1,CCC(CCC(C)[C@H]1CCC2C3CC=C4C[C@@H](O)CC[C@]4(C)C3CC[C@@]21C)C(C)C (some centres undefined) [euspeclibcmpd1675],-0.236
2,CCC(C)[C@H]1O[C@]2(C=C[C@@H]1C)C[C@@H]1C[C@@H](C/C=C(\C)[C@@H](OC3C[C@H](OC)C(O[C@H]4C[C@H](OC)[C@@H](NC(C)=O)[C@H](C)O4)[C@H](C)O3)[C@@H](C)/C=C/C=C3\CO[C@@H]4[C@H](O)C(C)=CC(C(=O)O1)[C@]34O)O2 (some centres undefined) [euspeclibcmpd495],0.588
3,OC[C@H]1O[C@@H](Oc2ccc(Cl)cc2)[C@H](O)[C@@H](O)[C@H]1O,1.18
4,CC[C@H]1OC(=O)C(C)[C@@H](O[C@H]2C[C@@](C)(OC)[C@@H](O)[C@H](C)O2)[C@H](C)[C@@H](O[C@@H]2O[C@H](C)C[C@H](N(C)C)[C@H]2O)[C@](C)(OC)CC(C)C(=O)C(C)[C@@H](O)[C@]1(C)O (some centres undefined) [euspeclibcmpd669],1.56
5,CC=C(C1=CC(=O)C(OC)=CC1=O)c1ccc(O)cc1 [euspeclibcmpd1636],0.385
6,CCCCC(=O)O[C@]1(C(=O)CO)CCC2C3CC=C4CC(=O)CC[C@]4(C)C3[C@@H](O)C[C@@]21C (some centres undefined) [euspeclibcmpd786],-0.698
7,C[C@H](CCC(=O)NCC(=O)O)[C@H]1CCC2C3C(C[C@H](O)[C@@]21C)[C@@]1(C)CC[C@@H](O)CC1C[C@H]3O (some centres undefined) [euspeclibcmpd1671],-0.257
8,Cc1c(C(=O)O)c(O)cc2c(O)c3c(O)c(O)c(C4O[C@H](CO)[C@@H](O)[C@H](O)C4=O)c(O)c3c(O)c12 (some centres undefined) [euspeclibcmpd1436],-0.693
9,CCCc1cc(C(N)=S)ccn1 [euspeclibcmpd1165],-0.267
10,COc1cc(OC)c2c(OC)c(-c3ccc4c(c3)OCO4)c(=O)oc2c1 [euspeclibcmpd2227],2.22 (active)
11,CCN(CC)CCc1nc(-c2ccccc2)no1 [euspeclibcmpd2430],10.5 (active)
12,CCc1ccc(CCOc2ccc(Cc3sc(=O)[nH]c3O)cc2)nc1 [euspeclibcmpd684],-0.309
13,CCCCCC1C(=O)CCC1CC(=O)OC (centres undefined) [euspeclibcmpd1637],-0.322
14,OCCN1CCN(CCCN2c3ccccc3Sc3ccc(Cl)cc32)CC1 [euspeclibcmpd640],-1.43
15,C#CCCCCCCCCCCCc1ccco1 [euspeclibcmpd2261],-0.224
16,COc1ccc(-c2cc(=O)c3c(OC)c(OC)c(OC)c(OC)c3o2)cc1 [euspeclibcmpd1464],6.78 (active)
17,COc1cc2c(cc1OC)-c1cc3ccc(OC)c(OC)c3c[n+]1CC2 [euspeclibcmpd2350],0.574
18,CCOc1ccc(C(=O)c2cc(O)c(OC)c(OC)c2O)cc1 [euspeclibcmpd2089],-0.551
19,OC[C@@H](O)[C@H](O)[C@@H](O)[C@H](O)CO [euspeclibcmpd2232],0.317
20,CCCCCC(=O)O[C@]1(C(C)=O)CCC2C3CC=C4CC(=O)CC[C@]4(C)C3CC[C@@]21C (some centres undefined) [euspeclibcmpd155],13.5 (active)
21,C=C1CC2C3=CC(C)=C4CC(=O)CC[C@]4(C)C3CC[C@]2(C)[C@@]1(OC(C)=O)C(C)=O (some centres undefined) [euspeclibcmpd860],1.04
22,O=C(/C=C/C(=O)Oc1ccccc1C(=O)O)Oc1ccccc1C(=O)O [euspeclibcmpd1772],-0.354
23,O=S1(=O)CCC(N(C2CC2)S(=O)(=O)c2ccc(F)c(Cl)c2)C1 (centres undefined),1.31

row,SMILES,Srxn1-GFP intensity median modified Z-score
1,CC(=O)C(N)C(O)O (centres undefined) [euspeclibcmpd1109],-0.112
2,Cc1cccc(N=c2cc[nH]cc2S(=O)(=O)NC(=O)NC(C)C)c1 [euspeclibcmpd2184],0
3,C[C@]12CCC3c4ccc(OS(=O)(=O)O)cc4CCC3C1CC[C@H]2O (some centres undefined) [euspeclibcmpd2359],0.435
4,CCC1C(=O)OC[C@@H]1Cc1cncn1C (some centres undefined) [euspeclibcmpd2263],0.439
5,CC[C@@H](CO)NCCN[C@@H](CC)CO [euspeclibcmpd120],-0.816
6,CCCC(C(=O)OCCN(CC)CC)(c1ccccc1)c1ccccc1 [euspeclibcmpd434],-0.794
7,C[C@H]1CC2C3CC=C4CC(=O)C=C[C@]4(C)[C@@]3(F)[C@@H](O)C[C@]2(C)[C@@]1(O)C(=O)COP(=O)(O)O (stereo partly drawn) [euspeclibcmpd2288],-0.294
8,O=C(Nc1ccccc1Cl)C1=NN(C2CCS(=O)(=O)C2)C(=O)CC1 (centres undefined),1.26
9,N=c1ccn(C2CSC(CO)O2)c(=O)[nH]1 (stereo not drawn) [euspeclibcmpd613],-0.762
10,O=C(C=Cc1ccccc1)c1ccc(O)cc1O [euspeclibcmpd1990],2.48 (active)
11,O=C(N/N=C/c1ccc([N+](=O)[O-])o1)c1ccc(O)cc1 [euspeclibcmpd1226],0.949
12,Clc1ccc(Cn2c(CN3CCCC3)nc3ccccc32)cc1 [euspeclibcmpd1234],-0.0615
13,NC(=O)c1ncn(C2O[C@H](CO)[C@@H](O)[C@H]2O)c1N (stereo partly drawn) [euspeclibcmpd855],0.445
14,CC(CCC(=O)O)C1CCC2C3CCC4CC(O)CCC4(C)C3CC(=O)C12C (centres undefined),0.291
15,Cc1cc(-n2c(=O)[nH]c(=O)n(C)c2=O)ccc1Oc1ccc(SC(F)(F)F)cc1 [euspeclibcmpd839],2.22 (active)
16,CC(C)=CCOc1ccc2c(=O)c(-c3ccccc3)coc2c1,0.352
17,Nc1ccc(NC(=O)c2cc(Cl)ccc2O)c(Cl)c1,1.83
18,N[C@@H](CC(=O)N1CCn2c(nnc2C(F)(F)F)C1)Cc1cc(F)c(F)cc1F [euspeclibcmpd2166],12.2 (active)
19,COC(=O)CC1C(C)(C)C(O)C2CC3=C4CC(O)OC(c5ccoc5)C4(C)CCC3C1(C)C2=O (centres undefined) [euspeclibcmpd1860],0.479
20,CON=C(C(=O)NC1C(=O)N2C(C(=O)OCOC(=O)C(C)(C)C)=C(/C=C\c3scnc3C)CSC12)c1csc(=N)[nH]1 (stereo not drawn) [euspeclibcmpd753],0.022
21,Oc1cccc2cc3cccc(O)c3c(O)c12 [euspeclibcmpd25],-0.419
22,COc1ccc(-c2coc3cc(OCC4CC4)ccc3c2=O)cc1,1.64
23,O=C(O)c1cc(N=Nc2ccc(O)c(C(=O)O)c2)ccc1O [euspeclibcmpd2114],-0.278

row,SMILES,Srxn1-GFP intensity median modified Z-score
1,COC(=O)C1=C(C)N=C(C)C(C(=O)OC(C)C)C1c1cccc2nonc12 (centres undefined) [euspeclibcmpd996],-0.132
2,CC(C)=C1CNC(C(=O)O)C1CC(=O)O (centres undefined) [euspeclibcmpd2009],0.265
3,O=C(C(O)CO)C(O)CO (centres undefined) [euspeclibcmpd2280],-0.0858
4,CON=C(C(=O)NC1C(=O)N2C(C(=O)O)=C(COC(N)=O)CSC12)c1ccco1 (stereo not drawn) [euspeclibcmpd2072],-0.532
5,CC(C)(CNC(=O)c1cccc(S(=O)(=O)N2CCNC(=O)C2)c1)N1CCOCC1,0.976
6,CC1CCN(CCCC(=O)c2ccc(F)cc2)CC1 [euspeclibcmpd1905],1.19
7,Cc1ccc2[nH]c3c(c2c1)CC(Nc1ccc(CCC(=O)N2CCCC2)cc1)CC3 (centres undefined),4.66 (active)
8,CC(C)=CCCC1(C)C=Cc2c(O)c3c(c(CC=C(C)C)c2O1)OC12C(=CC4CC1C(C)(C)OC2(C=CC(C)C(=O)O)C4=O)C3=O (centres undefined) [euspeclibcmpd1425],127 (active)
9,CC12CCC3c4ccc(O)cc4CC(CCCCCCCCC[S+]([O-])CCCC(F)(F)C(F)(F)F)C3C1CCC2O (centres undefined) [euspeclibcmpd1981],-0.582
10,CC1OC1P(=O)(O)O (centres undefined) [euspeclibcmpd2281],-0.455
11,CC(C)=CCC/C(C)=C/CO [euspeclibcmpd1453],2.94 (active)
12,O=c1cc(-c2ccccc2)oc2cccc(O)c12 [euspeclibcmpd2071],-0.0825
13,NC(Cc1ccc(O)c(O)c1)C(=O)O (centres undefined) [euspeclibcmpd949],-1.39
14,COC(=O)C1OC(=O)C2OC23C1(C)CCC1C2(C)CCC(=O)C(C)(C)C2CC(OC(C)=O)C13C (centres undefined) [euspeclibcmpd1948],-0.0565
15,O=C(C=Cc1ccc(O)c(O)c1)OCCc1ccccc1 [euspeclibcmpd1775],3.45 (active)
16,CC(=O)Oc1cccc(C(=O)O)c1OC(C)=O [euspeclibcmpd1107],0
17,CCn1cc(N(CC(C)C)S(=O)(=O)CCC2CCOCC2)cn1,1.44
18,CCN(CC)C(=O)C1(c2ccccc2)CC1CN (centres undefined) [euspeclibcmpd689],-0.729
19,CCn1c(O)c(-c2ccccc2)[nH]c1=O [euspeclibcmpd780],-0.504
20,C=CC(C)(O)CCC=C(C)CCC=C(C)C (centres undefined) [euspeclibcmpd2017],-0.108
21,O=C1/C(=C\c2cccs2)CC/C1=C\c1cccs1,2.51 (active)
22,CC(=O)C(N)C(O)O (centres undefined) [euspeclibcmpd2348],-0.525
23,c1ccc(-c2ccc(C(c3ccccc3)n3ccnc3)cc2)cc1 (centres undefined) [euspeclibcmpd741],3.36 (active)
